SMILES strings stand for the structures. Records with an inconclusive call do not appear. Unmarked numbers belong to inactive results. Active and inactive are the calls of the source. The call rests on the fitted dose curve; in most records, active means well fitted inhibition curve with a large enough effect; inconclusive means small, poorly fitted or top-dose-only effect; inactive means no such curve, though single readings can be large or run the other way.

In this experiment the target is Retinaldehyde dehydrogenase 3 (Homo sapiens) (UniProt P47895). Kind of experiment: qHTS for Inhibitors of the Aldehyde Dehydrogenase Family (ALDH1A3) Primary screen (AID 2061315).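 Further: plate controls were DMSO vehicle for no effect and reference inhibitor for full effect.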 To be noted: ALDH inhibition qHTS; series mostly up to 56 µM; activity change, negative = inhibition: at the top concentration. (Quantitative high-throughput screening tests each substance at several concentrations.)
Take `CCO[C@H]1CN(C2CCC(O)(c3ccc4c(c3)OCO4)CC2)C[C@@H]1NC(=O)CNC(=O)c1cccc(C(F)(F)F)c1` (stereo partly specified): the “activity change, negative = inhibition” value was 12.8%.

`CCCc1cc(C)[nH]c(=O)c1CNC(=O)c1cc(-c2ccnc(N3CCN(C)CC3)c2)cc2c1cnn2C(C)C`: the “activity change, negative = inhibition” value is 23%.

On to `O=C(Nc1ccccc1Br)NC1CCN(c2ccc(C(F)(F)F)cn2)C1` (stereo unspecified), for which the “activity change, negative = inhibition” value was 9.26%.

Regarding `N#CC(c1ccnc(OCc2ccc(CN3CCOCC3)cc2)n1)c1nc2ccccc2s1` (stereo unspecified), the “activity change, negative = inhibition” value was 7.72%.

Turning to `CC(C)c1ccccc1OC(=O)NCCc1ccc2ccccc2c1`, the “activity change, negative = inhibition” value was -22.5%.

For `CCn1c2ccccc2c2cc(CNC)ccc21`, the Potency entry was “inactive”.

With `Cc1ccc(Cl)cc1N(CC(=O)Nc1c(F)cccc1F)S(C)(=O)=O`, the “activity change, negative = inhibition” value was -0.099%.

For `CNc1ccc([N+](=O)[O-])cc1-n1cnc(-c2ccc(C(F)(F)F)cc2)c1`, the “activity change, negative = inhibition” value was 7.18%.

With `COc1ccc(C(=O)NCc2cc(C(C)C)no2)cc1OC1CCN(C)CC1`, the “activity change, negative = inhibition” value was -10.7%.

In the case of `COc1ccc(CN2CCN(C(=O)CCNC(=O)c3ccc(C(C)(C)C)cc3)CC2)cc1`, the “activity change, negative = inhibition” value was 14.8%.

With `Cc1onc(-c2ccccc2Cl)c1C(=O)N(C)c1ccc(Cl)cc1`, the “activity change, negative = inhibition” value was -15%.

As to `CS(=O)(=O)c1ccc([C@@H](O)[C@@H](CF)NC(=O)C(Cl)Cl)cc1`, the “activity change, negative = inhibition” value is 5.29%.

Turning to `CC[C@H]1CN(c2nc(N)c(C(N)=O)nc2Cl)CCN1C1CCN(Cc2ccc(Cl)cc2)CC1`, the “activity change, negative = inhibition” value is -13.8%.

As to `O=S(=O)(Nc1ccccc1N1CCCCC1)c1ccc(Cl)s1`, the “activity change, negative = inhibition” value was 9.04%.

As to `c1ccc(C(OC2CCN(CCCc3nn[nH]n3)CC2)c2ccccc2)cc1`, the “activity change, negative = inhibition” value was -2.07%.

As to `COc1ccc2cc(-c3cc(-c4cc(Cl)cc(Cl)c4)nn3C(C)c3ccc(C(=O)NCCC(=O)O)cc3)ccc2c1` (stereo unspecified), the “activity change, negative = inhibition” value is -14.4%.

Source of the values: PubChem BioAssay (NCATS).
